From PubChem
sEH activator: activators of human soluble epoxide hydrolase; purified human sEH enzymatic activity, activator screen; activation, % at 2 µM; 91,000 tested, 0.04% active; AID 717; in the data active = activation above about 37%
Target sequence (P34913 whole entry, looked up): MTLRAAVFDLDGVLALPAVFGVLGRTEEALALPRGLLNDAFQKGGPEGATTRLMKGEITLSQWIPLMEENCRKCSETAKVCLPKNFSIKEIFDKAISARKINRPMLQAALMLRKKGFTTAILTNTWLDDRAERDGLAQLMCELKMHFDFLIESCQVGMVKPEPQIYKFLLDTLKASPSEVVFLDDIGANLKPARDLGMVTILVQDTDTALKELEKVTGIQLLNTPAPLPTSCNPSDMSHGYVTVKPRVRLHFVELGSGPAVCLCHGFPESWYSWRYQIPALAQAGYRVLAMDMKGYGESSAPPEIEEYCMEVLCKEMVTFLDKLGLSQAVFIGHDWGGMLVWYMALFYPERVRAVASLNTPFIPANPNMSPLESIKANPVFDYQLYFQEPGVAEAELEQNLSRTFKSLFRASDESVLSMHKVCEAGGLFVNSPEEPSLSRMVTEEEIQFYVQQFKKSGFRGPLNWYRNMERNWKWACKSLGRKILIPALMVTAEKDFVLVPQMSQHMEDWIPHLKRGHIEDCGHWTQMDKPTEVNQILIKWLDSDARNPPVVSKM
sEH inh: soluble epoxide hydrolase (human) inhibition. P34913. recombinant human sEH enzymatic activity assay. inhibition, % at 2 µM. 91,000 tested, 0.34% active; in the data active = inhibition above about 80%
Measles CPE: protection of cells from measles virus; Measles virus-infected cells, CPE protection, absorbance; 140,000 tested, 1.5% active; protection (pct of control), % at 4 µM; AID 841; in the data active = protection mostly above about 24%, no sharp cut-off; inactive = mostly below about 26%
cytoskel mod: alters cytoskeleton assembly in HUVEC cells. HUVEC TNFa F-actin phalloidin imaging, high content. inhibition, % at 2 µM. 91,000 tested, 0.18% active;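 active = inhibition above the batch mean plus 3 SD and confirmed as a hit by visual image inspection, cut at about 30% in these data, passing the limit was not always enough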
Calb biofilm kill: kills Candida albicans biofilms. C. albicans biofilm + clotrimazole, Alamar Blue. inhibition, % at 6 µM. 85,000 tested, 0.14% active;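 active = inhibition above 20%; inactive = inhibition below 20%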;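 also: preformed 24 hr biofilms exposed to compound for 48 hr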
Each line names hits and unclear results; the compound was inactive in the other large screens. A selection: hits, their analogues and other compounds. The true share with any hit is near 1.9%.

N#Cc1ccccc1NC(=O)c1ccc(-c2ccccc2Cl)o1	none
CCOC(=O)c1[nH]c2ccccc2c1NC(=O)CN1CCCCC1	none
CS(=O)(=O)N1CCCC(C(=O)N2CCc3ccccc3C2)C1 (stereo unspecified)	none (no result: Calb biofilm kill)
CCC(C(=O)N1CCc2cc(OC)c(OC)cc2C1)c1ccccc1 (stereo unspecified)	none
CCCn1c(SCC(=O)N2c3ccccc3Sc3ccccc32)nc2ccccc21	Measles CPE 33 (no result: sEH activator, sEH inh, cytoskel mod, Calb biofilm kill)
CSc1nnc2c3ccccc3n(CCc3ccccc3)c2n1	Measles CPE 55 (no result: sEH activator, sEH inh, cytoskel mod)
Cc1nc2ncnn2c(N2CCN(C(c3ccccc3)c3ccccc3)CC2)c1C	Measles CPE 53
CC(C)CCn1c(Cl)nc2c1c(=O)n(C)c(=O)n2C	none
O=c1cc(N2CCCCC2)c(-c2ccccc2)nn1Cc1ccc(Cl)cc1Cl	Measles CPE 43 (no result: Calb biofilm kill)
COc1cc(/C=N\n2nnnc2N)ccc1OCc1ccc(F)cc1	Measles CPE 60
COc1ccc(S(=O)(=O)NCC(c2cccnc2)N2CCN(c3ccccc3OC)CC2)cc1C (stereo unspecified)	none (no result: cytoskel mod)
CC(NC(=O)NC12CC3CC(CC(C3)C1)C2)C1CCCO1 (stereo unspecified)	sEH inh 90
CCCCCNc1c(C(=O)OCC)c(=O)[nH]c2ccccc12	Measles CPE 36 (no result: sEH activator, sEH inh, cytoskel mod)
O=C(CCNC(=O)c1ccccc1Cl)Nc1nc(-c2ccccc2Cl)cs1	none (no result: sEH activator, sEH inh, cytoskel mod, Calb biofilm kill)
O=C(Cn1nnc(-c2ccccc2F)n1)Nc1ccc(S(=O)(=O)NC2CCCC2)cc1	Measles CPE 35
CC(C)CCNC(=O)c1ccc2c(c1)ncn2C1CCCCC1	none
CCc1nnc(NC(=O)CSc2nnc(COc3ccccc3)n2-c2ccc(C)cc2)s1	cytoskel mod 90
O=C(COC(=O)CCCNC(=O)c1ccc(Cl)cc1)Nc1ccc(Br)cc1	Measles CPE 112 (no result: sEH activator, sEH inh, cytoskel mod, Calb biofilm kill)
Cc1ccc(S(=O)(=O)NC(=O)c2cccn2C)cc1	none
CCCn1c(CN(Cc2ccccc2)Cc2ccccc2)nc2c1c(=O)n(C)c(=O)n2C	Calb biofilm kill 25 (no result: sEH activator, sEH inh, cytoskel mod)
CCCC(=O)Nc1c(C(=O)OCC)[nH]c2ccccc12	Measles CPE 39 (no result: Calb biofilm kill)
Cc1c(Br)cc(C(=O)NCc2ccco2)c(C)c1C	Measles CPE 103 (no result: sEH activator, sEH inh, cytoskel mod)
COC(=O)c1nn(-c2ccccc2)c(=O)cc1Oc1ccc(Cl)cc1	none (no result: Calb biofilm kill)
O=C(O)CC1SC(=Nc2ccccc2)N(c2ccccc2)C1=O (stereo unspecified)	Measles CPE 51 (no result: sEH activator, sEH inh, cytoskel mod)
Cc1cc(C(=O)OCC(=O)Nc2nc(-c3ccccc3)cs2)c(C)o1	none (no result: sEH activator, sEH inh, cytoskel mod, Calb biofilm kill)
COc1ccc2c(c1)O[C@H](c1ccc3c(c1)OCO3)[C@@H](O)C2=O	Measles CPE 27 (no result: sEH activator, sEH inh, cytoskel mod, Calb biofilm kill)
O=c1c(-c2ccccc2)[n+]([O-])c2ccccc2n1O	none
COC(=O)c1ccc(CSc2nnc(-c3ccncc3)n2Cc2ccccc2)o1	cytoskel mod 76
O=C1c2oc3ccccc3c(=O)c2C(c2cccc(F)c2)N1CCCO (stereo unspecified)	cytoskel mod 67
Cc1nnc(SCC(=O)Nc2nc(C(C)(C)C)cs2)s1	Measles CPE 54
CCC(C)NC(=O)/C=C1\Sc2ccccc2NC1=O (stereo unspecified)	none (no result: sEH activator, sEH inh, cytoskel mod, Calb biofilm kill)
N#CCCn1ncn(-c2ccccc2)c1=S	none
COC(=O)c1nn(-c2ccc(Cl)cc2)c(=O)cc1Sc1ccccn1	Measles CPE 28 (no result: Calb biofilm kill)
O=C(Nn1nnnc1Nc1ccccc1)C12CC3CC(CC(C3)C1)C2	none (no result: sEH activator, sEH inh, cytoskel mod)
COc1cccc(-c2csc(N3CCN(C(=O)NC45CC6CC(CC(C6)C4)C5)CC3)n2)c1	sEH inh 82
Cn1ncc(Br)c1C(=O)OCC(=O)Nc1nc(-c2ccccc2)cs1	Measles CPE 35
Cc1ccc(-c2c(C(=O)N3CCOCC3)oc(=O)c3ccccc23)cc1	Calb biofilm kill 27
O=C(NCc1ccco1)C(=O)NCC1OCCN1S(=O)(=O)c1ccc(Cl)cc1 (stereo unspecified)	none (no result: sEH activator, sEH inh, cytoskel mod, Calb biofilm kill)
C/C(=N\Nc1cc(Cl)nc(C)n1)c1ccc(Cl)c(Cl)c1	none (no result: sEH activator, sEH inh, cytoskel mod, Calb biofilm kill)
Cc1ccc(NC(=O)COC(=O)/C=C/c2cccs2)c(C)c1	none (no result: sEH activator, sEH inh, cytoskel mod, Calb biofilm kill)
COc1ccc(/C=N/OCC(=O)NC(c2ccccc2)c2ccccc2)cc1OC	none (no result: sEH activator, sEH inh, cytoskel mod, Calb biofilm kill)
CCCSc1ccc2nc(-c3ccccc3)cn2c1	none (no result: sEH activator, sEH inh, cytoskel mod, Calb biofilm kill)
CCCOc1ccc(C(C)=O)cc1CSCCC#N	Measles CPE 40
CC(C)c1nc(SCC(=O)c2ccccc2)c2c(=O)n(C)c(=O)n(C)c2n1	none (no result: Calb biofilm kill)
O=C(NC1CCCCC1)NC1CC2CCC(C1)N2Cc1nnnn1Cc1ccc2c(c1)OCO2 (stereo unspecified)	sEH inh 95
O=C(NCc1ccc2c(c1)OCO2)C1CCN(S(=O)(=O)N2CCCCC2)CC1	none (no result: sEH activator, sEH inh, cytoskel mod, Calb biofilm kill)
O=C(O)c1ccc(CNCc2c(Cl)cccc2Cl)cc1	none (no result: Calb biofilm kill)
Cc1nc(SCC(=O)Nc2c(C)nn(C)c2C)c2cnn(-c3ccccc3)c2n1	Measles CPE 48
Cc1cc2cc(CNC(=O)c3ccc(S(=O)(=O)N4CCCCC4)cc3)ccc2[nH]1	Measles CPE 35
